Experimental findings from PubChem BioAssay AID652162 (Broad Institute, 2013) are described below.

In all, about 350,000 compounds went through this assay and about 840 (0.24%) were called active. Rule as the data show it: active = inhibition above about 10%; inactive = the rest. The list comes from a sample in which actives are over-represented; it also holds similar structures and randomly drawn compounds.

Usually inhibition stands for the drop in the measured response relative to a control, in per cent.

This experiment deals with Toxin B (Clostridioides difficile) (UniProt P18177). Put plainly: TcdB glycohydrolase inhibitors, primary screen, biochemical, single point, plate reader (AID 652162). Particulars: TcdB glycohydrolase enzymatic assay, at 9.99 µM, stronger effect = higher value.
Toxin B (Clostridioides difficile), sequence (P18177 whole entry, looked up): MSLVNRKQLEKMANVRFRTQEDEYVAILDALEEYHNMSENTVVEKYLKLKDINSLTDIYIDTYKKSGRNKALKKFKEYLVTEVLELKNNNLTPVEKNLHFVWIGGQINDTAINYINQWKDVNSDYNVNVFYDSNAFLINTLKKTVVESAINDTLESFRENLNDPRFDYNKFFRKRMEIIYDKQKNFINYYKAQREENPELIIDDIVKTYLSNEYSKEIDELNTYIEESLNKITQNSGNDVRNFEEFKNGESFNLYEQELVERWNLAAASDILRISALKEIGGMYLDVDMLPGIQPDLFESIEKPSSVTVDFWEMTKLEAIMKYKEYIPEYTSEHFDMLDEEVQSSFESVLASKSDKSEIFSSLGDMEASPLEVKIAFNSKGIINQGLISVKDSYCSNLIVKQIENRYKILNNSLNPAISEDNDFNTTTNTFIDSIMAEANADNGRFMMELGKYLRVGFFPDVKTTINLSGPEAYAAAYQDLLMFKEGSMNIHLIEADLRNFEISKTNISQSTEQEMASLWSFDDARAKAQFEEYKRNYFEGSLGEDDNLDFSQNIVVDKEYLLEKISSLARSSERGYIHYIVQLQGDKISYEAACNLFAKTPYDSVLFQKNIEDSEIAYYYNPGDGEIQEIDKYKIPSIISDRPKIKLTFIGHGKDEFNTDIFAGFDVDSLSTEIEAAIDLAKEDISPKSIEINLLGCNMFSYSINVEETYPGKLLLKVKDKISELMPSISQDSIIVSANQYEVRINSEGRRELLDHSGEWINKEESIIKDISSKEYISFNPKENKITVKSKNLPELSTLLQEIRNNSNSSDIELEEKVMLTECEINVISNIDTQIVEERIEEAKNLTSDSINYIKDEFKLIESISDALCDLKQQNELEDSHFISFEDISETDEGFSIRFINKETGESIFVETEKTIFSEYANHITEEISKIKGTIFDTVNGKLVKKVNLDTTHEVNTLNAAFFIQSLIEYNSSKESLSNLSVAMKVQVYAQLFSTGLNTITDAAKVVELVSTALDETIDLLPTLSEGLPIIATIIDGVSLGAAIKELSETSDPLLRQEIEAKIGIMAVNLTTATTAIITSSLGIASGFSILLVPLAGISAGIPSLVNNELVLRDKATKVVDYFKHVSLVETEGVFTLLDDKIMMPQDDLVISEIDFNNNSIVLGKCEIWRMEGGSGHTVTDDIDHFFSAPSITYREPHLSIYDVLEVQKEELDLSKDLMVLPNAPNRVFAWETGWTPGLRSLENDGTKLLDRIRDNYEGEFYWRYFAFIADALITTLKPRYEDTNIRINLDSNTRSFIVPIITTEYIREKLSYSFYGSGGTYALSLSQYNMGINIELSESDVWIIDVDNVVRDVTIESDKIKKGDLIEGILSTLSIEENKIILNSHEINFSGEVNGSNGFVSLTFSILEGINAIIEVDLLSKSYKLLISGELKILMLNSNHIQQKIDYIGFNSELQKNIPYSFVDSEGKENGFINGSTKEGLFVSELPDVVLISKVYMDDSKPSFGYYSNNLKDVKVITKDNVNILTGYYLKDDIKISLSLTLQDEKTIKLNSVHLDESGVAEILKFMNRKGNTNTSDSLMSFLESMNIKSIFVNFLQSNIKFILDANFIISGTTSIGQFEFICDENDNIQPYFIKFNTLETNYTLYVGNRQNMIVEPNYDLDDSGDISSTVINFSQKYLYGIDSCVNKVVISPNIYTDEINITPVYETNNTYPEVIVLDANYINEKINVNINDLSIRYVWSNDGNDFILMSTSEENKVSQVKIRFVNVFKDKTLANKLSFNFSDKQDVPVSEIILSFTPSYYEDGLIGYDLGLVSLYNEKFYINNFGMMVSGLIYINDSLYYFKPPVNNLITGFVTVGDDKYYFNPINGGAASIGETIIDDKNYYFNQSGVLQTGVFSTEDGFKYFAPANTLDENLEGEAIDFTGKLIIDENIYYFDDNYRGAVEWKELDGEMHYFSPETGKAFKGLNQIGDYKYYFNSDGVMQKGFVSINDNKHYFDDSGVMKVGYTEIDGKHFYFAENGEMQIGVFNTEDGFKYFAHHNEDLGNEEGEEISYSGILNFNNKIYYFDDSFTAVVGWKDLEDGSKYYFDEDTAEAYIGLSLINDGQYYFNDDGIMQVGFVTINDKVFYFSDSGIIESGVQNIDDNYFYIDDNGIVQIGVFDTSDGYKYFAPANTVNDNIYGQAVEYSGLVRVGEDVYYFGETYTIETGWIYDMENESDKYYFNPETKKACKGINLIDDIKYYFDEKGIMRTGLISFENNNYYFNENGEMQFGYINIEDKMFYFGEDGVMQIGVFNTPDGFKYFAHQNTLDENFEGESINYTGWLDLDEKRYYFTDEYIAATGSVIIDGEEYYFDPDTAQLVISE
Regarding `COc1ccc(CN(C)C[C@H]2OCCCC[C@H](C)Oc3ccc(NC(=O)NC4CCCCC4)cc3C(=O)N([C@@H](C)CO)C[C@@H]2C)cc1`, the inhibition is 0.374% (inactive).
Take `Cc1noc(C)c1NC(=O)N(C)C[C@@H]1OCCCC[C@H](C)Oc2ccc(NC(=O)NC3CCCCC3)cc2C(=O)N([C@H](C)CO)C[C@H]1C`: the inhibition is 1.84% (inactive).
For the compound `C[C@@H]1CCCCO[C@@H](CN(C)C(=O)NC2CCCCC2)[C@@H](C)CN([C@@H](C)CO)C(=O)c2cc(NC(=O)C3CCCCC3)ccc2O1`, the inhibition was 0.287% (inactive).
The result for `CCC1(CC)C(=O)C2=C3C1[C@H](C(=O)OC)C=C(C(=O)OC)C[C@H]3[C@H]1C(=O)N(Cc3ccccc3)C(=O)[C@H]1[C@H]2C` (stereo partly specified) reads 0.94% (inactive).
As to `CNC[C@H]1Oc2ncc(-c3ccccc3C)cc2C(=O)N([C@@H](C)CO)C[C@@H]1C`, the inhibition is 0.537% (inactive).
As for `CCOC(=O)C1=CCC(c2ccc(F)cc2)N(S(=O)(=O)c2ccc(C)cc2)C1` (stereo unspecified), the inhibition is 1.19% (inactive).
The result for `COCCN(Cc1nc(-c2ccc(C(F)(F)F)cc2)no1)C(C)C` reads 1.49% (inactive); that for `COc1ccc(NC(=O)N(C)C[C@H]2Oc3c(NC(=O)C4CC4)cccc3C(=O)N([C@@H](C)CO)C[C@@H]2C)cc1`, -0.546% (inactive); that for `C[C@@H]1CN([C@H](C)CO)C(=O)c2cccc(NS(=O)(=O)c3ccc(F)cc3)c2O[C@@H]1CN(C)C(=O)Nc1ccc(C(F)(F)F)cc1`, 0.036% (inactive).
In the case of `C[C@H](CO)N1C[C@H](C)[C@H](CN(C)S(=O)(=O)c2ccccc2C#N)OCc2cn(nn2)CCCC1=O`, the inhibition was -0.086% (inactive).
Take `COc1cccc(-n2c(=S)sc3c(=O)n(-c4ccccc4OC)c(SCC4OCCO4)nc32)c1`: the inhibition is 1.51% (inactive).
For the compound `CO[C@@H]1CC[C@@H]2CCOc3c(C#N)cccc3C(=O)N(C)C[C@@H](C)C(=O)N(C)C[C@@H]1O2`, the inhibition was -0.159% (inactive).
Take `CC(Oc1ccc(Br)cc1)C(=O)NC1CCCCCC1` (stereo unspecified): the inhibition is 2.69% (inactive).
The result for `C[C@H]1CN([C@@H](C)CO)C(=O)Cc2cc(N(C)C)ccc2O[C@@H]1CN(C)S(=O)(=O)c1ccc(F)cc1` reads -6.02% (inactive); that for `COc1cccc(NC(=O)N[C@@H]2C=C[C@H](CC(=O)NCc3ccccn3)O[C@H]2CO)c1`, -0.684% (inactive).
On to `O=C(NC[C@H]1[C@@H](c2ccccc2)[C@H](CO)N1CC1CC1)c1cccnc1`, for which the inhibition is -2.13% (inactive).
As for `O=Cc1cn(Cc2ccc(F)cc2Cl)c2ccccc12`, the figure is -0.141% (inactive); as for `CCCC(=O)Nc1ccc2c(c1)C(=O)N(C)C[C@H](OC)[C@H](C)CN(CCc1ccccc1)[C@H](C)CO2`, 0.195% (inactive).
The result for `S=C(NCc1ccco1)Nc1ccc2c(c1)OCCO2` reads -0.084% (inactive); that for `COCC(=O)N1CC[C@@H]2[C@@H](CO)Nc3ccc(-c4ccc(C(=O)N(C)C)cc4)cc3[C@@H]21`, -1.67% (inactive).
In the case of `CCCNC(=O)C[C@H]1C[C@@H]2c3cc(NC(=O)NC4CCCC4)ccc3O[C@@H]2[C@@H](CO)O1`, the inhibition is -0.087% (inactive).
Consider `O=C(Nc1cccc(Cl)c1)N[C@H]1CC[C@H](CCNC(=O)C2CCOCC2)O[C@H]1CO`, for which the inhibition was 0.073% (inactive).
In the case of `O=C(COc1ccc([N+](=O)[O-])cc1Cl)Nc1ccc2[nH]c(=O)[nH]c2c1`, the inhibition was 0.327% (inactive).
Consider `CCOC(=O)C1=CC[C@@H](c2ccncc2)N(S(=O)(=O)c2ccc(C)cc2)C1`, for which the inhibition was 3.35% (inactive).
For the compound `Cc1noc(C)c1NC(=O)N(C)C[C@@H]1OCCCC[C@H](C)Oc2ccc(NC(=O)NC3CCCCC3)cc2C(=O)N([C@H](C)CO)C[C@@H]1C`, the inhibition is 0.987% (inactive).
In the case of `CN(C)c1ccc(C(=S)N2CCN(C(=S)Nc3ccc(Cl)cc3)CC2)cc1`, the inhibition is 17.4% (active).
As to `O=C(C1CCC1)N1CC(=O)N2[C@H](CO)[C@H](c3ccc(C#CCc4ccccc4)cc3)[C@@H]2C1`, the inhibition is 0.603% (inactive).
As for `COc1ccccc1-n1c(SCC(=O)O)nc2sc3c(c2c1=O)CCC3`, the figure is -0.511% (inactive).
As for `O=C(CSC1c2ccccc2-c2ccccc21)N/N=C/c1ccccc1`, the inhibition was 2.65% (inactive).
For the compound `O=C(NN=C1CCC(=NNC(=O)c2cccnc2)CC1)c1cccnc1`, the inhibition was 54% (active).
`C[C@@H]1CN([C@H](C)CO)C(=O)c2cc(C#CC3(O)CCCC3)cnc2O[C@H]1CN(C)Cc1ccncc1`: the inhibition is 0.916% (inactive).
`COc1ccc2c3c(n(C)c2c1)[C@H](CO)N(C(C)=O)CC31CN(C(=O)c2cnccn2)C1`: the inhibition was 0.415% (inactive).
Consider `COc1ccc(S(=O)(=O)N(C)C[C@@H]2Oc3ccc(NC(=O)C4CC4)cc3CC(=O)N([C@@H](C)CO)C[C@@H]2C)cc1`, for which the inhibition was 0.342% (inactive).
With `CN(c1ccc(O)cc1)c1nc(-c2cccnc2)cs1`, the inhibition is 14.9% (active).
On to `Cc1ccccc1-n1c(SCC(=O)Nc2cccc3ccccc23)nc(O)cc1=O`, for which the inhibition is 1.39% (inactive).
Turning to `C[C@@H]1CN([C@@H](C)CO)C(=O)c2cc(C#CCN(C)C)cnc2O[C@H]1CN(C)S(=O)(=O)c1cn(C)cn1`, the inhibition is 1.29% (inactive).
The result for `C[C@@H]1CN([C@H](C)CO)C(=O)c2cc(-c3ccc(C(=O)N(C)C)cc3)cnc2O[C@H]1CN(C)C(=O)C1CC1` reads 1.01% (inactive).
Take `O=C(C[C@H]1CC[C@@H]2[C@H](COC[C@@H](O)CN2CC2CC2)O1)NCC1CC1`: the inhibition was -1.35% (inactive).
For the compound `O=C(C[C@@H]1CC[C@@H]2[C@H](COC[C@H](O)CN2CC2CCOCC2)O1)NCC1CCCCC1`, the inhibition is 0.565% (inactive).
Consider `C[C@@H]1CN([C@@H](C)CO)C(=O)c2cc(NC(=O)Nc3ccc(C(F)(F)F)cc3)ccc2O[C@@H](C)CCCCO[C@@H]1CN(C)C(=O)Nc1cccc2ccccc12`, for which the inhibition is -0.569% (inactive).
As for `CC(C)NC(=O)N(C)C[C@@H]1Oc2ccc(NS(=O)(=O)c3ccccc3)cc2C(=O)N([C@@H](C)CO)C[C@H]1C`, the inhibition was 1% (inactive).
The result for `CO[C@H]1CN(C)C(=O)c2cc(NS(=O)(=O)CC(F)(F)F)ccc2OC[C@H](C)N(C(=O)c2ccc3c(c2)OCO3)C[C@H]1C` reads 0.021% (inactive); that for `COc1ccc(-c2ccc(OC(=O)NC3CCS(=O)(=O)C3)cc2)cc1` (stereo unspecified), 10.6% (active).
As for `O=C(COC(=O)c1cccnc1Cl)NC(=O)NC1CCCCC1`, the inhibition is 1.25% (inactive).
As for `C/C(=N\NC(=O)COc1c(C)cccc1C)c1cccs1`, the inhibition was 0.614% (inactive).
The result for `COc1ccccc1CNC(=O)C[C@@H]1CC[C@H]2[C@@H](COc3ccc(NS(=O)(=O)c4ccc(C)cc4)cc3C(=O)N2C)O1` reads 0.867% (inactive).
